From PubChem BioAssay
This is a sample that favours compounds with a hit; in the whole collection about 3.7% have one here.
NTMT1 inhibitor = inhibitors of human N-terminal methyltransferase NTMT1; Q9BV86; NTMT1 MTase-Glo SAH luminescence, purified enzyme; Potency, µM (titrated, usually from 114 µM), inactives show top-dose activity change, negative = inhibition, usual class: inhibitors; 59,000 tested, 2.5% active;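 further: potency means the concentration at half of the fitted maximal effect; plate controls were DMSO vehicle for no effect and no enzyme for full effect; nearly all actives have a fitted effect of over 65% in size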
GALK inh = inhibitors of human galactokinase (GALK); Potency, µM (titrated, usually from 57.5 µM), for the others: top-dose activity, negative = inhibition, actives largely listed as inhibitors; recombinant GALK, Kinase-Glo ATP luminescence, 1 h; AID 1347072; P51570; 44,000 tested, under 10 active;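 further: plate controls were full GALK reaction for no effect and reaction lacking GALK for full effect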
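5 nM GALK with 35 µM ATP and 100 µM galactose in HEPES pH 8.0, MgCl2, NaCl, DTT, BSA; 1 h RT reaction, remaining ATP detected by Kinase-Glo Plus luminescence after 10 min; qHTS concentration series.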
FH mod = Identification of activators of human fumarate hydratase by quantitative high-throughput screening; FH coupled MDH/diaphorase resazurin fluorescence, 15 min; Potency, µM (titrated, usually from 79.9 µM), inactives show at the top dose activity change, negative = inhibition, actives largely listed as inhibitors; 54,000 tested, 0.22% active; AID 1347055, 2019; further: potency means the concentration at half of the fitted maximal effect; on the % scale 0 is the no-effect control and ±100 the full control effect; the screen sought activators but most active calls are inhibition curves; nearly all actives have a fitted effect of over 45% in size
B2AR arrestin ag = ADRB2 beta-arrestin recruitment | HTLA Tango cells, beta-arrestin recruitment, luciferase luminescence, 18 h | AID 1347077 | 44,000 tested, under 10 active | Potency, µM (series often up to 46.1 µM), hits mostly activators | P07550;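 further: potency means the concentration at half of the fitted maximal effect; 0% = DMSO and full agonism = EC100 isoproterenol or metaproterenol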
Target sequence (P07550 whole entry, looked up): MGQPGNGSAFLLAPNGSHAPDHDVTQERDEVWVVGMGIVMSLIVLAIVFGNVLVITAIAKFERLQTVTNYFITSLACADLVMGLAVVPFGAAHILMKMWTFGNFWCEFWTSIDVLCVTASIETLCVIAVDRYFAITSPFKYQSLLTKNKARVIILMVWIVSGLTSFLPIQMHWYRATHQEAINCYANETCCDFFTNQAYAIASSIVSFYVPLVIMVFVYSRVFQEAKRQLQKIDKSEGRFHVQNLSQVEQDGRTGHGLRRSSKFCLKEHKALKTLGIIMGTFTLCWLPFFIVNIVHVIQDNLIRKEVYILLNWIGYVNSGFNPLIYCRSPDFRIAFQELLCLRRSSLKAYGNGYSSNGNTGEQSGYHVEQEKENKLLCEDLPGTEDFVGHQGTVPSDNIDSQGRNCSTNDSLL
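Ligand-induced beta-arrestin recruitment to recombinant beta2-AR is measured via a tTA-driven luciferase reporter in Tango cells after 18 hr compound exposure at 37 degrees C. Concentrations span up to 46 microM.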
PTAP-TSG101 blk = inhibitors of HIV-1 PTAP binding to human TSG101, validation; Q99816; 44,000 tested, under 10 active; Potency, µM (top dose mostly 115 µM), usual class: inhibitors; Fluorescence polarization, FITC-PTAP peptide/Tsg101, 20 min; AID 1347069; further: potency means the concentration at half of the fitted maximal effect; 0% is about no effect
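The Tsg101 binding domain, at 10 uM final, is mixed with compound and a FITC peptide bearing the PTAP motif (50 nM final). After 20 min at r.t., polarization is measured; actives defined by CRC class, efficacy cut-off 60% inhibition.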
GPR32 ag = GPR32 (DRV1) agonism, beta-arrestin recruitment. activation, % at 76.9 µM. CHO-K1 GPR32 beta-arrestin PathHunter luminescence, 90 min; zero percent set by DMSO-only wells. AID 1346428. O75388. 48,000 tested, 2.5% active;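 active means activation of at least 60% and not above a set upper limit, about 1 call in 100 departs from these limits; inconclusive means activation of 40% to 60%, or above that upper limit; inactive means activation under 40%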; further: 0% is about no effect
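Agonism was scored as beta-arrestin recruitment to ProLink-fused GPR32 in stably transfected CHO-K1 cells, giving a chemiluminescent beta-Gal signal; compounds were incubated 90 min at 37 °C.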
Starred values were filed as active, the others as inactive; i = inactive; u = inconclusive; x = no result shown; ! = a repeat was not active; [ ] = dose if it differs, or a comment. Unless noted, the call rests on the fitted dose curve; in most records, active means well fitted curve in the direction sought with a large enough effect; inconclusive means small, poorly fitted or top-dose-only effect, or another doubt; inactive means no such curve, though single readings can be large; an effect the other way counts as inactive or inconclusive.

SMILES	NTMT1 inhibitor	GALK inh	FH mod	B2AR arrestin ag	PTAP-TSG101 blk	GPR32 ag
C[N+](C)([O-])CCNc1ccc(NCC[N+](C)(C)[O-])c2c1C(=O)c1c(O)ccc(O)c1C2=O	u	x	-9%[53.3 µM]	x	x	x
COCCNc1nc(NCc2ccccc2OC)c2cnn(C)c2n1	-8%	-1%	-8%	i	i	2
OCc1cc(C(O)CNCCCCCCOCCCCc2ccccc2)ccc1O (centres undefined)	u	x	u	x	x	108*!
COc1cccc(-c2cc(C(=O)Nc3ccn(Cc4ccc(C)cc4)n3)no2)c1	x	-4%	x	i	i	50
Cc1cccc2sc(N3CCN(C(=O)c4ccco4)CC3)nc12	3%	4%	-6%	i	i	9
CCC1CCc2nc3sc(C(=O)Nc4ccc(C)cc4C)c(N)c3cc2C1 (centres undefined)	-3%	1%	-2%	i	i	69*
CN1CCc2cc(NC(=O)Nc3cccnc3)ccc21	x	x	-5%[53.3 µM]	x	x	1
COc1cccc(C(=O)Nc2ccc([S+](=O)([O-])Nc3nccs3)cc2)c1O	12%	x	x	x	x	x
CCCOc1ccc(/C=C/C(=O)Nc2sc(C)c(C)c2C(=O)OCC)cc1OC	79µM*	0%	0%	i	i	-11
CCCN(CCC)CCNC(=O)Cn1cc2c(n1)-c1c(oc(C(=O)N3CCCC3)c1C)CC2	-3%	1%	-2%	22µM*	i	-14
CC(C)(CC(=O)OCC(=O)Nc1ccccc1F)CC1=NS(=O)(=O)c2ccccc2N1	-7%	-6%	-9%	i	i	112*
CCCCN(CC)C(=O)C1CCC(CNS(=O)(=O)c2cccc3nsnc23)CC1 (centres undefined)	-12%	0%	-2%	i	i	68*
COc1ccc2c(c1)Oc1nc(-c3ccc(C)cc3)nc(SCC(=O)Nc3cccc(C(=O)O)c3)c1C2	22µM*	x	x	x	x	x
O=[N+]([O-])c1ccc(/C=N\O)o1	24%[57.5 µM]	x	-10%[53.3 µM]	x	x	22
CCc1nnc2c(Nc3ccc(N(CC)CC)cc3C)nc3ccccc3n12	89µM*	0%	u	i	i	-20
Cc1cc(C)n2ncc(C(=O)Nc3ccc(S(C)(=O)=O)cc3)c2n1	0%[57.5 µM]	x	x	x	x	x
CSc1ccc(Cn2nnc(C(=O)Nc3ccc(C)cc3Cl)c2N)cc1	-2%	1%	-3%	i	i	99*
Cc1ccc(OCCn2c(CCNCC3CCCCC3)nc3ccccc32)cc1	-9%[57.5 µM]	x	x	x	x	x
Cc1ccc2[nH]c(CSc3nnc(NC(=O)COc4ccccc4)s3)cc(=O)c2c1	-1%	-2%	-33%	i	i	76*
CCN(CC)CCOc1ccc(/C(=C(\Cl)c2ccccc2)c2ccccc2)cc1	u	x	-11%	x	x	91*
CCCCN(CCCC)CCCNC(=O)Cn1cc2c(n1)-c1c(oc(C(=O)N3CCCC3)c1C)CC2	-12%	0%	-7%	u	i	-21
COc1ccc(-c2ccc(NC(=O)c3cccs3)cn2)cc1	2%	x	x	x	x	x
Cc1cc(OCC(O)CN2CCN(c3cccc(Cl)c3)CC2)ccc1Cl (centres undefined)	-8%	1%	u	i	i	70*
COc1cc(NC(=O)CSc2nc(-c3ccc(C)cc3)nc3c2Cc2ccccc2O3)cc(OC)c1	-2%	6%	-11%	i	i	8
COCCCNC(=O)c1cnn(-c2ccccc2Cl)c1C1CCN(C(=O)OC(C)(C)C)CC1	89µM*	3%	-9%	i	i	-16
Cc1ccccc1Nc1c(-c2ccc(Cl)s2)nc2cccc(C)n12	1%	1%	-3%	i	i	61*
